# Reference: PubChem BioAssay (NCI)
# About 83,000 compounds went through this panel and 20% of them were active in at least one assay; those are over-represented in the sample as a whole.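 Step 1: grow cells in 96-well plates. Step 2: add test compound at a single concentration. Step 3: incubate 48 h. Step 4: record percent growth.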 Unmarked numbers belong to inactive results. Calls of active or inactive are those of the source. Rule for the calls: active = growth percent below 10; inactive = the rest.
# What was measured:
# Test in all cases: NCI-60 one-dose screen, 48 h (100 = growth as untreated, 0 = no growth, -100 = all killed)
# Conditions in all cases: 10 µM unless noted
# SK-MEL-2 melanoma = test system: SK-MEL-2 melanoma
# EKVX NSCLC = test system: EKVX NSCLC
# SN12C renal = test system: SN12C renal
# UO-31 renal = test system: UO-31 renal
# ACHN renal = test system: ACHN renal
# CAKI-1 renal = test system: CAKI-1 renal
# A498 renal = test system: A498 renal
# MOLT-4 leukemia = test system: MOLT-4 leukemia
# TK-10 renal = test system: TK-10 renal
# CCRF-CEM leukemia = test system: CCRF-CEM leukemia
SMILES,growth (SK-MEL-2 melanoma),growth (EKVX NSCLC),growth (SN12C renal),growth (UO-31 renal),growth (ACHN renal),growth (CAKI-1 renal),growth (A498 renal),growth (MOLT-4 leukemia),growth (TK-10 renal),growth (CCRF-CEM leukemia)
NC(=S)c1csc(CCNC(=O)c2ccccc2)n1,115%,115%,91.8%,91%,105%,91.3%,89.6%,102%,,
CCN1CCN(c2ccc(Nc3cc(-c4cccnc4Nc4c(Cl)c(OC)cc(OC)c4Cl)ncn3)cc2)CC1,74.9%,87.4%,56.6%,,42.6%,48.5%,21.8%,9.51% (active),68.1%,31.6%
N#Cc1c(-c2ccccc2)nc(SCC2CO2)nc1N1CCOCC1 (stereo not drawn),66.9%,78.4%,69.9%,29.5%,59.2%,38.6%,-15.2% (active),68.6%,,96.6%
COc1ccc(/C(C)=C(\c2ccc(Cl)cc2)c2ccc(OCCN3CCCC3)cc2)cc1F,59.9%,47%,51.6%,28.9%,50.9%,22%,68%,-5.27% (active),,31.2%
CC(=O)NCC(=O)Nc1ccc(-c2nnc3ccccn23)nc1.CC(=O)NCC(=O)Nc1ccc(-c2nnc3ccccn23)nc1.[Pt+2],91.4%,110%,106%,106%,103%,115%,101%,,,93.3%
O=C1c2ccccc2C(=O)c2cc(Cn3cc[n+](Cc4ccc5ccccc5c4)c3)ccc21,89.1%,70.9%,74.4%,82.5%,108%,96.5%,98.3%,79.1%,,71%
C=CC(=O)N[C@@H](Cc1ccc(-c2cc(Cl)cc(Cl)c2)cc1)[C@@H](O)[C@H](O)C(=O)O,97%,93%,95.7%,84%,100%,91.6%,,93.3%,,105%
COc1ccc(C(=O)/C=C/C23c4ccccc4C(c4ccccc42)C2C(=O)NC(=O)C23)cc1 (stereo not drawn),103%,87.5%,86.9%,72.6%,95.4%,90.7%,,87.3%,,89.8%
CCN(CC)CCOC(=O)Nc1ccccc1Cl,88.3%,106%,103%,80.4%,,,114%,94.7%,,75.7%
CN(C)CCOC(=O)Nc1ccc(Cl)cc1,79.4%,101%,107%,71.2%,,,113%,89.9%,,80.5%
CCN(CC)N=Nc1nn(C(=O)Nc2ccc(Cc3ccccc3)cc2)c2ccc(Cl)cc12,72.9%,47.5%,83.1%,,28.1%,65.9%,87.9%,,83.5%,62.5%
CC(C)CCC[C@@H](C)[C@H]1CCC2C3=CCn4c(=O)ccc(=O)n4C3CC[C@@]21C (stereo partly drawn),-57.4% (active),-82.2% (active),-97.7% (active),-88.5% (active),-95.1% (active),-91.6% (active),-94.8% (active),-23.6% (active),,-2.44% (active)
Cl.Fc1c[c-]c(-c2ccccn2)c(F)c1.[Pt].c1ccc([PH+](C[PH+](c2ccccc2)c2ccccc2)c2ccccc2)cc1,-74.6% (active),-84.4% (active),-70.3% (active),-93.2% (active),-97.8% (active),-91% (active),,-38.9% (active),,
Cn1c(NCCc2ccc(O)c(O)c2)nc2c1c(=O)n(Cc1ccc(Cl)cc1)c(=O)n2C,95%,84.8%,82.7%,,39.5%,38.7%,86.2%,,69.9%,12.8%
CCCCCOC(=O)c1ccc(NC(=O)CNCC(C)C)cc1,103%,90.8%,94%,66.5%,,,71.8%,86.5%,,74.3%
C=CCN1C(=O)[C@]2(SC1=S)[C@H](c1cccc(Cl)c1)CN(C)[C@]21C(=O)NC2C=CC(Cl)=C[C@H]21 (stereo partly drawn),44.2%,38.4%,-53.6% (active),-41.2% (active),,,76.8%,-17.7% (active),,4.67% (active)
C=C(C)C1CCC(=C)C2CCC3(C)OC12/C=C(/COC(C)=O)CCC3O (stereo not drawn),85.4%,96.1%,106%,92.7%,98.2%,6.18% (active),104%,83.6%,,130%
Cc1ccc(S(=O)(=O)Nc2sccc2-c2nc(-c3ccccc3)no2)cc1,91.6%,94.2%,95.1%,70.4%,89.9%,81.3%,96.3%,98%,,92.1%
CNC(=O)NCC1OC(n2cnc3c(NC(=O)Nc4ccccc4)ncnc32)C2OC(C)(C)OC12 (stereo not drawn),104%,102%,94.7%,73.7%,105%,72.6%,87.2%,103%,,95.4%
O=C(CCl)N1c2cccc3cccc(c23)N(C(=O)CCl)C1c1cn(-c2ccccc2)nc1-c1cccc([N+](=O)[O-])c1,111%,102%,93.5%,66.9%,76.7%,92.5%,,34.7%,,8.63% (active)
C[C@@H]1CC[C@@H]2[C@@H]1[C@H](OC(=O)c1ccc3ccccc3c1)[C@]1(C3CCCCC3)C[C@@H](OC(=O)CO)[C@@]2(C)O1,69.5%,62%,24%,-43.6% (active),7.83% (active),-31% (active),-85% (active),,,48.3%
CCOC(=O)C(=CNc1ccccc1[N+](=O)[O-])C(=O)OCC,101%,114%,94.2%,,86%,98.9%,64.1%,,106%,93.7%
COc1ccc(C2CC(c3ccc4ccccc4c3)=NN2c2nc(O)c(C3=c4cc(Cl)ccc4=NC3=O)s2)cc1 (stereo not drawn),-77% (active),-74.3% (active),-30.5% (active),,-63.8% (active),-50.4% (active),-84.3% (active),-21.5% (active),-66.6% (active),-19% (active)
Cc1[nH]c(-c2nc3ccccc3[nH]2)c(C)c1C(=O)N1CCOCC1,99.6%,91.2%,86.8%,,98.3%,101%,,,106%,
CCOC(=O)c1nnn(-c2ccccc2)c1C1=CN(C)CCC1,103%,99%,106%,82%,100%,97.8%,101%,97.3%,,
NC(N)=N/N=C(/c1ccccc1)c1ccccc1F,70.5%,60%,37.1%,44%,41%,35.7%,44.9%,22.4%,,-2.22% (active)
CC1=NN(c2cccc(Cl)c2)C(=O)/C1=C\c1cn(CC(O)CN2CCCCC2)c2ccccc12 (stereo not drawn),73.8%,88%,66.3%,67%,38.6%,24%,80.2%,48.3%,,41.9%
CN1C[C@@H](c2ccc(Cl)cc2)[C@]2(NC(=S)N(c3ccc(F)c(Cl)c3)C2=O)[C@@]12C(=O)NC1C=CC(Cl)=C[C@H]12 (stereo partly drawn),53.3%,50.7%,-63.2% (active),26.1%,,,,3.29% (active),82%,6.69% (active)
Cc1ccc(O)c(C(=O)c2ccccc2Cl)c1,112%,87.7%,103%,79.7%,94.8%,84.2%,,94.8%,,115%
CC1(C)C(=O)/C(=C\c2cccnc2)C[C@]2(C)[C@H]3CC=C4[C@@H]5C[C@@](C)(C(=O)O)CC[C@]5(C)CC[C@@]4(C)[C@]3(C)CC[C@@H]12,96.8%,95.8%,94.2%,84.2%,95.8%,86.9%,,87.2%,,81.8%
